Measurements reported in the supplement of paper PMC6089552.
± gives the standard deviation of the averaged measurements. The campaign covered roughly 3,200 compounds. About 300 (9.4%) showed activity. The sample holds actives, similar compounds and a random draw of the others, so the mix is not that of the screen.

Test system: A673/TR/shEF
Experiment: cell viability (LOESS-normalised, relative to median of negative controls) (log2 ratio); higher = more viable cells (less compound effect), active = hit call of the paper (over 3 MAD below the median)
Settings: treatment time: 72 h
Summary of the method: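 A673/TR/shEF Ewing sarcoma cells (1,500 per well, 384-well plates) were grown with or without doxycycline to induce EWS-FLI1 shRNA knockdown, starting 24 h before compounds. Library compounds at two or more concentrations, with DMSO controls, were added for three days. Cell viability was read by CellTiter-Glo luminescence on an Envision reader, then LOESS-corrected per plate, divided by the median of negative controls and log2-transformed. Hits were wells at least three median absolute deviations from the median of all screened wells.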

[1] = 0.25 µM, library screen: screen2, EWS-FLI1 expression: high (no doxycycline)
[2] = 0.25 µM, library screen: screen2, EWS-FLI1 expression: low (doxycycline-induced shRNA knockdown)
[3] = 2.5 µM, library screen: screen2, EWS-FLI1 expression: high (no doxycycline)
[4] = 2.5 µM, library screen: screen2, EWS-FLI1 expression: low (doxycycline-induced shRNA knockdown)
[5] = 0.25 µM, library screen: screen1, EWS-FLI1 expression: high (no doxycycline)
[6] = 0.25 µM, library screen: screen1, EWS-FLI1 expression: low (doxycycline-induced shRNA knockdown)
[7] = 2.5 µM, library screen: screen1, EWS-FLI1 expression: high (no doxycycline)
[8] = 2.5 µM, library screen: screen1, EWS-FLI1 expression: low (doxycycline-induced shRNA knockdown)
[9] = 0.103 µM, library screen: screen3, EWS-FLI1 expression: high (no doxycycline)
[10] = 0.103 µM, library screen: screen3, EWS-FLI1 expression: low (doxycycline-induced shRNA knockdown)
[11] = 0.308 µM, library screen: screen3, EWS-FLI1 expression: high (no doxycycline)
[12] = 0.308 µM, library screen: screen3, EWS-FLI1 expression: low (doxycycline-induced shRNA knockdown)
[13] = 0.926 µM, library screen: screen3, EWS-FLI1 expression: high (no doxycycline)
[14] = 0.926 µM, library screen: screen3, EWS-FLI1 expression: low (doxycycline-induced shRNA knockdown)
[15] = 2.8 µM, library screen: screen3, EWS-FLI1 expression: high (no doxycycline)
[16] = 2.8 µM, library screen: screen3, EWS-FLI1 expression: low (doxycycline-induced shRNA knockdown)
[17] = 8.3 µM, library screen: screen3, EWS-FLI1 expression: high (no doxycycline)
[18] = 8.3 µM, library screen: screen3, EWS-FLI1 expression: low (doxycycline-induced shRNA knockdown)
[19] = 25 µM, library screen: screen3, EWS-FLI1 expression: high (no doxycycline)
[20] = 25 µM, library screen: screen3, EWS-FLI1 expression: low (doxycycline-induced shRNA knockdown)

Measured: cell viability (log2)

COc1cc2ncnc(Nc3ccc(O)cc3)c2cc1OC
inactive: [1] 0.241 | [2] 0.0114 | [3] 0.112 | [4] 0.0956

CC(C)CC1NC(=O)CNC1=O (stereo unspecified)
inactive: [5] 0.138 | [6] 0.0779 | [7] 0.0859 | [8] 0.0262

Oc1ccc2c(c1)O[C@H](c1ccc(O)c(O)c1)[C@@H](O)C2
inactive: [5] 0.0741 | [6] -0.0244 | [7] 0.0985 | [8] 0.085

COc1cc(O)c2c(=O)cc(-c3ccc(OC)c(-c4c(O)cc(O)c5c(=O)cc(-c6ccc(O)cc6)oc45)c3)oc2c1
inactive: [5] 0.0329 | [6] 0.0664 | [7] 0.144 | [8] -0.0351

CC(=O)OCC(=O)[C@@]1(O)CC[C@H]2[C@@H]3CC[C@@H]4C[C@H](OC(C)=O)CC[C@]4(C)[C@H]3C(=O)C[C@@]21C
inactive: [5] 0.118 | [6] 0.0343 | [7] 0.0611 | [8] -0.0696

NC(CCC(=O)NCS(=O)(=O)O)C(=O)O (stereo unspecified)
inactive: [1] 0.192 | [2] 0.0399 | [3] 0.0879 | [4] 0.0533

N/C(=N/c1nc2ccccc2o1)NC(=O)c1cccc(Br)c1
inactive: [5] 0.0693 | [6] -0.0125 | [7] 0.162 | [8] -0.0831

CN(Cc1ccccc1)C(=O)C=Cc1ccc([N+](=O)[O-])cc1
inactive: [5] 0.0837 | [6] 0.078 | [7] 0.013 | [8] 0.137

COc1ccc(OC)c(C2NC(=S)NC(C)=C2C(=O)Nc2ccccc2Cl)c1 (stereo unspecified)
inactive: [5] 0.0287 | [6] 0.0702 | [7] 0.112 | [8] 0.148

COc1cccc2c1C(=O)c1c(O)c3c(c(O)c1C2=O)C[C@@](O)(C(=O)CO)C[C@@H]3O[C@H]1C[C@H](N)[C@H](O)[C@H](C)O1
active: [11] -0.86 | [12] -0.36 | [13] -1.59 | [14] -0.403 | [15] -2.62 | [16] -1.5 | [17] -4.26 | [18] -4.27 | [19] -4.05 | [20] -4.25
inactive: [9] -0.177 | [10] -0.0878

CC(=O)[C@]1(O)Cc2c(O)c3c(c(O)c2[C@@H](O[C@H]2C[C@H](N)[C@H](O)[C@H](C)O2)C1)C(=O)c1ccccc1C3=O
active: [1] -2.37 | [2] -0.307 | [3] -3.12 | [4] -0.984

COc1cccc2c1C(=O)c1c(O)c3c(c(O)c1C2=O)C[C@@](O)(C(C)=O)C[C@@H]3O[C@H]1C[C@H](N)[C@H](O)[C@H](C)O1
-0.133 ± 0.18: [10]
active: [9] -0.695 | [1] -1.6 | [2] -0.269 | [11] -1.27 | [12] -0.403 | [13] -2.5 | [14] -0.592 | [3] -2.54 | [4] -0.371 | [15] -3.11 | [16] -1.48 | [17] -4.09 | [18] -3.66 | [19] -4.26 | [20] -4.25

COc1cccc2c1C(=O)c1c(O)c3c(c(O)c1C2=O)C[C@@](O)(C(=O)CO)C[C@@H]3O[C@H]1C[C@H](N)[C@@H](O)[C@H](C)O1
active: [9] -0.347 | [10] -0.195 | [11] -1.12 | [12] -0.399 | [13] -1.58 | [14] -0.41 | [15] -3.26 | [16] -1.19 | [17] -4.26 | [18] -4.27 | [19] -4.26 | [20] -4.25

Cc1cccc(-n2ncc3c(N4CCCC4)ncnc32)c1
inactive: [5] 0.069 | [6] 0.0339 | [7] 0.118 | [8] 0.0767

COc1cc(-c2oc3c(OC)c(O)cc(O)c3c(=O)c2O)ccc1O
inactive: [5] 0.0554 | [6] 0.0375 | [7] 0.0118 | [8] 0.0806

COc1ccc(OC)c(CN2CCN(Cc3c[nH]c4ccccc34)CC2)c1
inactive: [5] 0.113 | [6] 0.0685 | [7] 0.072 | [8] 0.0923

C[C@@H](O)[C@H]1C(=O)N2C(C(=O)[O-])=C(SC3Cn4cnc[n+]4C3)[C@H](C)[C@H]12 (stereo partly specified)
inactive: [9] 0.0935 | [10] 0.0362 | [11] 0.108 | [12] 0.0849 | [13] 0.0657 | [14] 0.0643 | [15] 0.107 | [16] 0.0482 | [17] 0.0477 | [18] 0.0712 | [19] 0.131 | [20] 0.0731

CN=c1nc(C2C=CC=CC2)n(C2C=CC=CC2)s1 (stereo unspecified)
inactive: [1] 0.18 | [2] 0.0729 | [3] 0.119 | [4] 0.0881

C/C(=C\CO)CCC[C@H](C)CCC[C@H](C)CCCC(C)C
inactive: [5] 0.0657 | [6] 0.0273 | [7] 0.135 | [8] -0.104

CCCCC[C@@H](CC(=O)O)C(=O)O
inactive: [5] 0.0401 | [6] 0.147 | [7] 0.16 | [8] 0.126
